# Data reported in the supplement of paper PMC8728848.
# About 410 targets per protein were measured; listed, in parts, are those with the strongest signals and a random draw of the rest.
# B1: PX14343H-pdi-506-26-506 (Parabacteroides distasonis) (protein)
# chain: QPTGTMTTDSKLTSKESALALTNSAYLKNTVFNKMTPGWGCNTILLLEYMTGKATSENSQSNYKDFQDLLVSDRSLYIEDWWQDCYAGIANCNLALQKLGEFENLDASLVNGYMAEVKFMRALYYFYLVRIFGDVPKITTVQSELGELQVSRAPVKEIYDEIIIPDLLEAEQSDLAFSDHTGRVSMGAVKALLADVYLTYAGYPLQGGKSYYAESAKRSLEVIKSNEYTLFTDYESLRLPSQNNKGEFIYQVQFSLNKRHNESVRIFLPSRSGISAYDLEYGSLIPTKEFVESFEKGDKRTEEKQYFFTNYKGHPSKFSPGAAELEFMDLNGYYIYKFFDQVAVDNTAKSDLNWSVYRYTDVLLMYAEAQVNADGTPNQQSIDIVNQIRGRAGLAPFKQTNASAFLEEVWDQRYFDLCYENKMWFDMLRTRKIRDDKSGEYVDFIGYKTNWGKVYTETQLLFPIPLSERQANPNLTQNQGY
# Experiments:
# Test in all cases: glycan array binding signal (z-score within array); higher = stronger binding
# Conditions in all cases: glycan notation: IUPAC condensed, linker removed
# Fuc(a1-2)Gal(b1-3)GalNAc = target: Fuc(a1-2)Gal(b1-3)GalNAc
# How it was run: (§1)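 Glycan array binding is given as a within-array Z-score, which can be read as non-binding when negative. The arrays, 3228 of them, came from the Consortium for Functional Glycomics database and were retained only where the protein sequence was available. Z-scores were averaged across arrays of the same protein sequence at different concentrations or buffers and across linkers.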
# [1] = target: Fuc(a1-2)Gal(b1-3)GalNAc(b1-3)Gal
# How it was run: as §1
# [2] = target: Fuc(a1-2)Gal(b1-3)GlcNAc(b1-3)[Neu5Ac(a2-6)Gal(b1-4)GlcNAc(b1-6)]Gal(b1-4)Glc
# How it was run: as §1
# [3] = target: Fuc(a1-2)Gal(b1-3)[Fuc(a1-4)]GlcNAc(b1-2)Man(a1-3)[Fuc(a1-2)Gal(b1-3)[Fuc(a1-4)]GlcNAc(b1-2)Man(a1-3)]Man(b1-4)GlcNAc(b1-4)GlcNAc
# How it was run: as §1
# [4] = target: Fuc(a1-2)Gal(b1-4)GlcNAc(b1-2)Man(a1-3)[Fuc(a1-2)Gal(b1-4)GlcNAc(b1-2)Man(a1-6)]Man(b1-4)GlcNAc(b1-4)GlcNAc
# How it was run: as §1
# [5] = target: Fuc(a1-2)Gal(b1-4)[Fuc(a1-3)]GlcNAc(b1-3)[Neu5Ac(a2-6)Gal(b1-4)GlcNAc(b1-6)]Gal(b1-4)Glc
# How it was run: as §1
# [6] = target: Fuc(a1-2)[Gal(a1-3)]Gal(b1-3)GlcNAc(b1-6)GalNAc
# How it was run: as §1
# [7] = target: Fuc(a1-2)[Gal(a1-3)]Gal(b1-4)GlcNAc(b1-2)Man
# How it was run: as §1
# [8] = target: Fuc(a1-2)[Gal(a1-3)]Gal(b1-4)GlcNAc(b1-6)GalNAc
# How it was run: as §1
# [9] = target: Fuc(a1-2)[GalNAc(a1-3)]Gal(b1-3)GlcNAc(b1-2)Man(a1-3)[Fuc(a1-2)[GalNAc(a1-3)]Gal(b1-3)GlcNAc(b1-2)Man(a1-6)]Man(b1-4)GlcNAc(b1-4)[Fuc(a1-6)]GlcNAc
# How it was run: as §1
# [10] = target: Fuc(a1-2)[GalNAc(a1-3)]Gal(b1-4)GlcNAc
# How it was run: as §1
# [11] = target: Fuc(a1-2)[GalNAc(a1-3)]Gal(b1-4)GlcNAc(b1-2)Man
# How it was run: as §1
# [12] = target: Fuc(a1-2)[GalNAc(a1-3)]Gal(b1-4)GlcNAc(b1-2)Man(a1-3)[Fuc(a1-2)[GalNAc(a1-3)]Gal(b1-4)GlcNAc(b1-2)Man(a1-6)]Man(b1-4)GlcNAc(b1-4)GlcNAc
# How it was run: as §1
# [13] = target: Fuc(a1-2)[GalNAc(a1-3)]Gal(b1-4)GlcNAc(b1-3)GalNAc
# How it was run: as §1
# [14] = target: Fuc(a1-3)[Gal(b1-4)]GlcNAc(b1-2)Man(a1-3)[Fuc(a1-3)[Gal(b1-4)]GlcNAc(b1-2)Man(a1-6)]Man(b1-4)GlcNAc(b1-4)[Fuc(a1-6)]GlcNAc
# How it was run: as §1
# [15] = target: Fuc(a1-3)[Gal3S(b1-4)]GlcNAc6S
# How it was run: as §1
# [16] = target: Gal(a1-3)Gal(b1-3)GlcNAc(b1-2)Man(a1-3)[Gal(a1-3)Gal(b1-3)GlcNAc(b1-2)Man(a1-6)]Man(b1-4)GlcNAc(b1-4)GlcNAc
# How it was run: as §1
# [17] = target: Gal(a1-3)Gal(b1-4)GlcNAc(b1-2)Man(a1-3)[Gal(a1-3)Gal(b1-4)GlcNAc(b1-2)Man(a1-6)]Man(b1-4)GlcNAc(b1-4)GlcNAc
# How it was run: as §1
# [18] = target: Gal(a1-4)Gal(b1-4)GlcNAc(b1-2)Man(a1-3)[Gal(a1-4)Gal(b1-4)GlcNAc(b1-2)Man(a1-6)]Man(b1-4)GlcNAc(b1-4)GlcNAc
# How it was run: as §1
# Gal(b1-2)Gal = target: Gal(b1-2)Gal
# How it was run: as §1
# [19] = target: Gal(b1-3)GlcNAc(b1-2)Man(a1-3)[Gal(b1-3)GlcNAc(b1-2)Man(a1-6)]Man(b1-4)GlcNAc(b1-4)[Fuc(a1-6)]GlcNAc
# How it was run: as §1
# [20] = target: Gal(b1-3)GlcNAc(b1-3)Gal(b1-4)GlcNAc(b1-3)Gal(b1-4)GlcNAc(b1-2)[Gal(b1-3)GlcNAc(b1-3)Gal(b1-4)GlcNAc(b1-3)Gal(b1-4)GlcNAc(b1-6)]Man(a1-6)[Gal(b1-3)GlcNAc(b1-3)Gal(b1-4)GlcNAc(b1-3)Gal(b1-4)GlcNAc(b1-2)Man(a1-3)]Man(b1-4)GlcNAc(b1-4)[Fuc(a1-6)]GlcNAc
# How it was run: as §1
# [21] = target: Gal(b1-3)[Fuc(a1-4)]GlcNAc(b1-2)Man
# How it was run: as §1
# [22] = target: Gal(b1-3)[Neu5Ac(b2-6)]GalNAc
# How it was run: as §1
# Gal(b1-4)Gal = target: Gal(b1-4)Gal
# How it was run: as §1
# [23] = target: Gal(b1-4)GlcNAc(b1-2)Man(a1-6)[Man(a1-3)]Man(b1-4)GlcNAc(b1-4)GlcNAc
# How it was run: as §1
# [24] = target: Gal(b1-4)GlcNAc(b1-2)[Gal(b1-4)GlcNAc(b1-4)]Man(a1-3)[Gal(b1-4)GlcNAc(b1-2)Man(a1-6)]Man(b1-4)GlcNAc(b1-4)GlcNAc
# How it was run: as §1
binder,measurement,setting,value
B1,glycan array binding signal (z-score),Fuc(a1-2)Gal(b1-3)GalNAc,-0.509
same,glycan array binding signal (z-score),[1],-0.373
same,glycan array binding signal (z-score),[2],-0.402
same,glycan array binding signal (z-score),[3],-0.174
same,glycan array binding signal (z-score),[4],3.11
same,glycan array binding signal (z-score),[5],-0.392
same,glycan array binding signal (z-score),[6],-0.255
same,glycan array binding signal (z-score),[7],-0.394
same,glycan array binding signal (z-score),[8],-0.381
same,glycan array binding signal (z-score),[9],-0.391
same,glycan array binding signal (z-score),[10],-0.526
same,glycan array binding signal (z-score),[11],-0.523
same,glycan array binding signal (z-score),[12],4.7
same,glycan array binding signal (z-score),[13],-0.4
same,glycan array binding signal (z-score),[14],2.77
same,glycan array binding signal (z-score),[15],-0.299
same,glycan array binding signal (z-score),[16],3.96
same,glycan array binding signal (z-score),[17],6.89
same,glycan array binding signal (z-score),[18],0.705
same,glycan array binding signal (z-score),Gal(b1-2)Gal,-0.367
same,glycan array binding signal (z-score),[19],0.737
same,glycan array binding signal (z-score),[20],3.2
same,glycan array binding signal (z-score),[21],-0.12
same,glycan array binding signal (z-score),[22],-0.512
same,glycan array binding signal (z-score),Gal(b1-4)Gal,1.08
same,glycan array binding signal (z-score),[23],5.33
same,glycan array binding signal (z-score),[24],0.486
